# From PubChem BioAssay (NCATS)
# Where “and” joins values, the source holds several entries; their conditions need not be identical. Identical values can stand only once. Records with an inconclusive call do not appear. A call without a number means that no potency is given here. Calls of active or inactive are those of the source. Unless noted, calls come from the whole dose curve; as a rule, active = well fitted curve in the direction sought with a large enough effect; inconclusive = small, poorly fitted or top-dose-only effect, or another doubt; inactive = no such curve, though single readings can be large; an effect the other way counts as inactive or inconclusive.
# What was measured:
# [1] = target: Peptidyl-prolyl cis-trans isomerase NIMA-interacting 1 (Homo sapiens) (UniProt Q13526); test: qHTS Validation Assay to Find Inhibitors of Pin1 (AID 504536; active = well fitted inhibition curve with a large enough effect in the polarisation, with a control signal flat, not every such curve was filed as active; the % refers to the polarisation; note: potency is the fitted concentration of half-maximal effect)
# Sequence of Peptidyl-prolyl cis-trans isomerase NIMA-interacting 1 (Homo sapiens) (Q13526 whole entry, looked up): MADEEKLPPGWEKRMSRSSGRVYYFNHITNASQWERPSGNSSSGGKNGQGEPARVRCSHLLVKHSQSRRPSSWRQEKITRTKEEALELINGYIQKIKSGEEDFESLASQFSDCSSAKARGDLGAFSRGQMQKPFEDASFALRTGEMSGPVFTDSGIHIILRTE
# In short: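 Fluorescence polarization competition: compounds (titration) displace HiFluor-488-labeled Pin1-1b peptide from Pin1 (0.3 uM final) in pH 7.5 HEPES buffer with DTT, 10 min at room temperature; %Activity normalized to no-enzyme wells, curves fitted.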
# [2] = target: Phosphoglycerate kinase, glycosomal (Trypanosoma brucei brucei) (UniProt P07378); test: qHTS Validation Assay to Find Inhibitors of Phosphoglycerate Kinase (AID 504547); note: potency is the fitted concentration of half-maximal effect
# In short: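 Inhibition of the enzyme is judged by a Kinase-Glo Plus luminescent signal following a one-hour incubation at room temperature. Because 1,3-BPG is unstable, it is made in situ by GAPDH at 100nM final; no-PGK wells define the baseline.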
# [3] = target: phosphoglycerate mutase (Leishmania major) (UniProt Q4Q090); test: qHTS Validation Assay to Find Inhibitors of Phosphoglycerate Mutase (AID 504548); details: Potency: inhibition qHTS; note: potency is the fitted concentration of half-maximal effect
# Sequence of phosphoglycerate mutase (Leishmania major) (Q4Q090 1-553): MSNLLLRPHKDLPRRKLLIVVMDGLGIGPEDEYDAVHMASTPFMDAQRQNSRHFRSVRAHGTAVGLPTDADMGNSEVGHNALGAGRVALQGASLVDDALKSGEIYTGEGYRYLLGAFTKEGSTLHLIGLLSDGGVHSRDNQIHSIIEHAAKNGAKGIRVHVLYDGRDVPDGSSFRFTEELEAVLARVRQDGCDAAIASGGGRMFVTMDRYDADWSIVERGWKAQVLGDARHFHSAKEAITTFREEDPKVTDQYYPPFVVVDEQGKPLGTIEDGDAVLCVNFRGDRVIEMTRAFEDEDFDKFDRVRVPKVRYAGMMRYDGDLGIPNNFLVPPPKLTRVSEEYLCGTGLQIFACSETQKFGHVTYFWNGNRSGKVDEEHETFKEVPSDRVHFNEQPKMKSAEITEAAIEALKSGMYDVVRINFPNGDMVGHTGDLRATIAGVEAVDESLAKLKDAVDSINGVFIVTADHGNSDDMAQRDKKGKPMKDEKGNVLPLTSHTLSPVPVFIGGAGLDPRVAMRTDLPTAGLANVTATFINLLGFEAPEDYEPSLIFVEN
# In short: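 L. major PGAM (1.25nM final) was added to substrate buffer and pinned compound, incubated 45 minutes at room temperature, then Kinase-GloPlus added; luminescence read after 10 minutes. Buffer: 100 mM TEA pH 7.6, 5 mM MgCl2, 0.01% Tween-20.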
# [4] = qHTS for Inhibitors of ATXN expression: Validation (AID 588378); note: nearly all actives have a fitted effect of over 75% in size; note: potency is the fitted concentration of half-maximal effect
# In short: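 Validation of ATXN2 expression inhibitors uses a cell-based luciferase fusion reporter in HEK293 cells, with 24 h compound exposure and paired viability (fluorescence) and reporter (luminescence) end-point reads.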
# [5] = target: DNA dC->dU-editing enzyme APOBEC-3G (Homo sapiens) (UniProt Q9HC16); test: qHTS for inhibitors of Vif-A3G interactions: Validation (AID 588379); note: potency is the fitted concentration of half-maximal effect
# Sequence of DNA dC->dU-editing enzyme APOBEC-3G (Homo sapiens) (Q9HC16 whole entry, looked up): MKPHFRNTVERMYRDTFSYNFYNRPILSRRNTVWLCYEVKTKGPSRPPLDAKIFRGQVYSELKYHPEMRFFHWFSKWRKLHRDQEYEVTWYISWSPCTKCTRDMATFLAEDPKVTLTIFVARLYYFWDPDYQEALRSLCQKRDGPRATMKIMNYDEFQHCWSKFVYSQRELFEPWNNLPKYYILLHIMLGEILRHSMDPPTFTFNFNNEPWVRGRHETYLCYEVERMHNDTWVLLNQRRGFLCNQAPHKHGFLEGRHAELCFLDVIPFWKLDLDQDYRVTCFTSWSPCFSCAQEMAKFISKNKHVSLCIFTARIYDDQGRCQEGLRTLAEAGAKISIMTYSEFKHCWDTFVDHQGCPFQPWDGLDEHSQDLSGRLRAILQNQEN
# In short: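 HeLa cells stably expressing Vif and A3G-eYFP, 700 cells/well, incubated overnight at 37 deg C, then exposed to compound overnight at 37 deg C. Inhibition of Vif-mediated degradation read as increased yellow fluorescence (Ex 488/Em 500-530) by laser-scanning cytometry.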
# [6] = target: Ubiquitin carboxyl-terminal hydrolase 1 (Homo sapiens) (UniProt O94782); test: Inhibitors of USP1/UAF1: Pilot qHTS (AID 504865); note: nearly all actives have a fitted effect of over 35% in size; note: potency is the fitted concentration of half-maximal effect
# Sequence of Ubiquitin carboxyl-terminal hydrolase 1 (Homo sapiens) (O94782 whole entry, looked up): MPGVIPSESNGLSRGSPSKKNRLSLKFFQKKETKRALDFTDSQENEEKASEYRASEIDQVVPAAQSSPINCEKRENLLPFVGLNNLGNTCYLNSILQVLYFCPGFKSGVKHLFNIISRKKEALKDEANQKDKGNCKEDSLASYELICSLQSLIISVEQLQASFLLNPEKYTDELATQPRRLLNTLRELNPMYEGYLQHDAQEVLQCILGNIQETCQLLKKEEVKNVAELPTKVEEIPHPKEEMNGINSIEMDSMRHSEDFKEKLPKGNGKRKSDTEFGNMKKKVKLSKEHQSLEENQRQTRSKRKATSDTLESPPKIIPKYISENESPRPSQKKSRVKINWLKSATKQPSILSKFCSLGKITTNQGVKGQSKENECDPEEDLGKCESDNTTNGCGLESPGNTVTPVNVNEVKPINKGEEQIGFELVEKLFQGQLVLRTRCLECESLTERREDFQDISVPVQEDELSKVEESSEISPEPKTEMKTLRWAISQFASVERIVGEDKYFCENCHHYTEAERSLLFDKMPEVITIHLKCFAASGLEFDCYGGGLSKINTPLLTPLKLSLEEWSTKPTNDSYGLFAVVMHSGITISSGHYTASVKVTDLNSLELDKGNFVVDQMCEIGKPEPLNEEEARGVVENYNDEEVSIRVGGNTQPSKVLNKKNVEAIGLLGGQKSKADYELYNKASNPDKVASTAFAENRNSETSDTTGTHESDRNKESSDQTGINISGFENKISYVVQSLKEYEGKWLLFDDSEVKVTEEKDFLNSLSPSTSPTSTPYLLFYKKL
# In short: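 Kinetic fluorescence assay: 1nM USP1/UAF1, 15 min compound preincubation, then 150nM Ub-Rho; 480/540 nm.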
# [7] = target: Bile acid receptor (Homo sapiens) (UniProt Q96RI1); test: qHTS assay for small molecule antagonists of farnesoid X receptor signaling (AID 588526; calls by dose curve)
# Sequence of Bile acid receptor (Homo sapiens) (Q96RI1 whole entry, looked up): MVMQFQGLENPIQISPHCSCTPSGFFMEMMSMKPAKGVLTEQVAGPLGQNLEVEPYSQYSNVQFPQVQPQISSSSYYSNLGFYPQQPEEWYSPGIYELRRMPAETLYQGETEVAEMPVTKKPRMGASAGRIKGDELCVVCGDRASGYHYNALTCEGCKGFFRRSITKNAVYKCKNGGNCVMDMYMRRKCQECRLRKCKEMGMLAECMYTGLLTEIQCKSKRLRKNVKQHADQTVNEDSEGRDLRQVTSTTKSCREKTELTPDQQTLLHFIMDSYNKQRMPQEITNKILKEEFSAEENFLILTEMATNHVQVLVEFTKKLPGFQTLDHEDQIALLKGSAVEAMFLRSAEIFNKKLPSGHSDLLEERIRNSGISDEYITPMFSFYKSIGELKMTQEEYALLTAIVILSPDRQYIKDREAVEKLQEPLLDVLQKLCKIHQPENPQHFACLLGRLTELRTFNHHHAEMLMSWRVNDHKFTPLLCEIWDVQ
# In short: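 Beta-lactamase reporter antagonist mode: HEK293T FXR-UAS-bla cells, titrated compound, CDCA stimulation, 16 h 37 C, CCF4 dye 2 h RT. Data normalized to CDCA 50 uM and DMSO; Hill-fit IC50.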
# [8] = qHTS assay for small molecule antagonists of peroxisome proliferator-activated receptor delta signaling (AID 588535; active = well fitted inhibition curve with a large enough effect in the signal ratio, with a control signal flat, not every such curve was filed as active; the % refers to the signal ratio;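 for max response: cells co-treated with a PPAR-delta agonist as stimulator during compound exposure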); details: HEK293T PPARd-UAS-bla, beta-lactamase FRET ratio, 18 h; 460 nm channel
# In short: (§1)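 HEK293T PPAR-delta-UAS-bla cells, 4000/well, 2% charcoal/dextran FBS; 5 h 37 C; cpd titration; 18 h 37 C; CCF4 2 h RT; FI 460/530 nm; Hill fit → IC50, efficacy.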
# [9] = target: Peroxisome proliferator-activated receptor delta (Homo sapiens) (UniProt Q03181); test: as above
# Sequence of Peroxisome proliferator-activated receptor delta (Homo sapiens) (Q03181 whole entry, looked up): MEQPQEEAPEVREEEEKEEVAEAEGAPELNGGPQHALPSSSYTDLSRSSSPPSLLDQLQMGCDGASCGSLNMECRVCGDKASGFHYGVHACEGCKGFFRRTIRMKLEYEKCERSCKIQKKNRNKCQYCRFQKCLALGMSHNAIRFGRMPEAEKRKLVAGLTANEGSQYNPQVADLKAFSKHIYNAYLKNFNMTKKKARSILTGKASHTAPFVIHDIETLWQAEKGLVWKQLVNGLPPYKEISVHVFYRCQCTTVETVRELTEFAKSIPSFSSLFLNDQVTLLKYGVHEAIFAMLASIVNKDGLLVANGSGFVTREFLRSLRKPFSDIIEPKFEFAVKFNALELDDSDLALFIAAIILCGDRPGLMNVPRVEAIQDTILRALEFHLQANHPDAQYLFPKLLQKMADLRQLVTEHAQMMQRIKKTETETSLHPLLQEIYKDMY
# In short: as §1
# [10] = target: Peroxisome proliferator-activated receptor gamma (Homo sapiens) (UniProt P37231); test: qHTS assay for small molecule agonists of peroxisome proliferator-activated receptor gamma signaling (AID 588536; active = well fitted curve in the direction sought with a large enough effect in the signal ratio, with a control signal flat, not every such curve was filed as active; the % refers to the signal ratio)
# In short: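 Ratiometric blue/green fluorescence (405 nm excitation; 460 and 530 nm emission) from CCF4-loaded HEK293 reporter cells serves as signal. Exposure to test compounds lasts 16 h at 37 C in medium containing 1% charcoal/dextran-treated serum.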
# [11] = target: Peroxisome proliferator-activated receptor gamma (Homo sapiens) (UniProt P37231); test: qHTS assay for small molecule antagonists of peroxisome proliferator-activated receptor gamma signaling (AID 588537; active = well fitted inhibition curve with a large enough effect in the signal ratio, with a control signal flat, not every such curve was filed as active; the % refers to the signal ratio;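 note: reporter cells co-stimulated with 50 nM rosiglitazone agonist during compound treatment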)
# In short: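 Antagonist mode, beta-lactamase reporter in HEK293; charcoal/dextran FBS 1%; 3000 cells/well, 37 C 6-6.5 h; cpd titration + rosiglitazone 50 nM final, 16 h 37 C; CCF4, 2 h RT; 460/530 nm; Hill fit → IC50, efficacy.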
# [12] = target: Vitamin D3 receptor (Homo sapiens) (UniProt P11473); test: qHTS assay for small molecule antagonists of vitamin D receptor signaling (AID 588541; calls by dose curve;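 note: receptor activated by calcitriol during compound treatment; series mostly up to about 77 µM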)
# Sequence of Vitamin D3 receptor (Homo sapiens) (P11473 whole entry, looked up): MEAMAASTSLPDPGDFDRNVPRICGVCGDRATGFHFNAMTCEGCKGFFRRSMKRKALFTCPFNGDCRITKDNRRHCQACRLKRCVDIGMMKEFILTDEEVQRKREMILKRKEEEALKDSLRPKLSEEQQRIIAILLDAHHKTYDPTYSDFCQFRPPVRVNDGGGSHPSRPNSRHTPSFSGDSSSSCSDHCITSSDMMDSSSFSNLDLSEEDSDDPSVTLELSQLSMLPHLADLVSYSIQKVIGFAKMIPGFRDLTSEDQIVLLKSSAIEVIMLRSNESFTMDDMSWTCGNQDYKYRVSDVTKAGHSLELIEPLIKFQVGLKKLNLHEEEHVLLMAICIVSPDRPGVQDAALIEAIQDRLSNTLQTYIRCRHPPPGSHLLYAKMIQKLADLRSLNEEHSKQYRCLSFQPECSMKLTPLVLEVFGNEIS
# In short: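 Antagonist-mode beta-lactamase reporter assay: HEK293T VDR-UAS-bla cells were exposed to titrated compound alongside 1-alpha,25-dihydroxyvitamin D3 at 3 nM final for 16 h. Values were normalized to the 50 nM agonist control and DMSO basal, with IC50 and efficacy from Hill equation fits.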
# [13] = target: Vitamin D3 receptor (Homo sapiens) (UniProt P11473); test: qHTS assay for small molecule agonists of vitamin D receptor signaling (AID 588543; calls by dose curve)
# In short: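 qHTS in agonist mode: compound titrations stimulate a VDR-driven β-lactamase reporter in HEK293T cells over 16 h at 37 °C. Response normalized to 50 nM 1α,25-dihydroxyvitamin D3 = 100%, DMSO = 0%; Hill fitting gives EC50 and maximal response.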
# [14] = qHTS for Inhibitors of ATXN expression: Validation of Cytotoxic Assay (AID 588349); note: potency is the fitted concentration of half-maximal effect
# In short: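 Read-out: ATP-based luminescence (CellTiter Glo) reflecting viability of HEK293 cells after 72 hr incubation at 37 degrees C with a concentration series of each compound.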
# [15] = target: Glucocorticoid receptor (Homo sapiens) (UniProt P04150); test: qHTS assay for small molecule agonists of glucocorticoid receptor signaling (AID 588532; active = well fitted curve in the direction sought with a large enough effect in the signal ratio, with a control signal flat; the % refers to the signal ratio); details: HeLa MMTV-bla, beta-lactamase ratio, agonist, 18 h; stronger effect = higher value; percent of dexamethasone control, DMSO zero
# Sequence of Glucocorticoid receptor (Homo sapiens) (P04150 whole entry, looked up): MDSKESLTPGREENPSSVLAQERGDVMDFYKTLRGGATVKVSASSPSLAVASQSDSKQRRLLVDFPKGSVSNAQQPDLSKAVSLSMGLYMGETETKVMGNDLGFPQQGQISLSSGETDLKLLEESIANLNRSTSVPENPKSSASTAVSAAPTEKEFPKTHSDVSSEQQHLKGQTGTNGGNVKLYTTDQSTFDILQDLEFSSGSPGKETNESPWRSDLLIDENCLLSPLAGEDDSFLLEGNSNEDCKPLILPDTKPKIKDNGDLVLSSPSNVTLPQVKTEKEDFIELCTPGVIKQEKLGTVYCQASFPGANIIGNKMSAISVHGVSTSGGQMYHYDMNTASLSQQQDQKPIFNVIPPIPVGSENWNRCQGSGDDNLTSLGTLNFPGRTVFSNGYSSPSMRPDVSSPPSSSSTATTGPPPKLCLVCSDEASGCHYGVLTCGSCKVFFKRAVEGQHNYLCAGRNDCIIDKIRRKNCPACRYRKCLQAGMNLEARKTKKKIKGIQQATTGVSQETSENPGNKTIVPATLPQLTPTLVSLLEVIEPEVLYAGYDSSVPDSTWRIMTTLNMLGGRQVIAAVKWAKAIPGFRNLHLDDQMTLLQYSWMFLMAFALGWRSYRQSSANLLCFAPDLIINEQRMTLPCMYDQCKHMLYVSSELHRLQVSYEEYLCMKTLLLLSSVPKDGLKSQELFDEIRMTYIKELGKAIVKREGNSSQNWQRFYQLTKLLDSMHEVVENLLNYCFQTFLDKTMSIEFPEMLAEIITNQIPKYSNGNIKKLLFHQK
# In short: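 Quantitative HTS using CellSensor MMTV-bla HeLa cells in charcoal/dextran-treated serum; compounds tested up to 92 uM. After 18 h at 37 C, CCF4 dye reported reporter induction.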
# [16] = target: Glucocorticoid receptor (Homo sapiens) (UniProt P04150); test: qHTS assay for small molecule antagonists of glucocorticoid receptor signaling (AID 588533; active = well fitted inhibition curve with a large enough effect in the signal ratio, with a control signal flat, not every such curve was filed as active; the % refers to the signal ratio;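 note: cells stimulated with 2 nM dexamethasone as agonist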)
# In short: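 Antagonist-mode qHTS: compound titrations added to GRE-bla HeLa cells, then dexamethasone 2 nM final; 18 h, 37 C. CCF4 FRET fluorescence normalized to dexamethasone and DMSO; IC50 from Hill fit.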
# [17] = target: Estrogen receptor (Homo sapiens) (UniProt P03372); test: qHTS assay for small molecule antagonists of estrogen receptor alpha signaling (AID 588513; active = well fitted curve in the direction sought with a large enough effect in the signal ratio, with a control signal flat, not every such curve was filed as active; the % refers to the signal ratio)
# Sequence of Estrogen receptor (Homo sapiens) (P03372 whole entry, looked up): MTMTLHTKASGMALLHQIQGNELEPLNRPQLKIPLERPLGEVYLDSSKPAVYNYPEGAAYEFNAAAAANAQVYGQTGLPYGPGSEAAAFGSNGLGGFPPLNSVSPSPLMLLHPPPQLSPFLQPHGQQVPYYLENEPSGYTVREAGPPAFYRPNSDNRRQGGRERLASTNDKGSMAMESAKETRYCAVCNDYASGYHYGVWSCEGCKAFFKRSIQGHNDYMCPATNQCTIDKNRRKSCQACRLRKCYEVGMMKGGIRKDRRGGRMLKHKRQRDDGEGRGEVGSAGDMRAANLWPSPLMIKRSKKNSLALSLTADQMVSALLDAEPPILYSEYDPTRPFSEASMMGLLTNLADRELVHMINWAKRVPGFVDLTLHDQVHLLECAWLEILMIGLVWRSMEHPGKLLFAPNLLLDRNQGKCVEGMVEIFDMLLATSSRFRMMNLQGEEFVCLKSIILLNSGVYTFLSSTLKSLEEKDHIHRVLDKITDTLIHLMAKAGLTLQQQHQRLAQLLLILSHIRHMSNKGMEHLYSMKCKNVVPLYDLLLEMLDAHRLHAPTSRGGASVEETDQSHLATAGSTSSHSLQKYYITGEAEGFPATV
# In short: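 Cells were plated at 5000/well and incubated 4 h at 37 C. Compounds were added as 1:2 dilution series, duplicates. 17-beta-estradiol (0.5nM final) was added for 18 h before CCF4 detection.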
# [18] = target: Estrogen receptor (Homo sapiens) (UniProt P03372); test: qHTS assay for small molecule agonists of estrogen receptor alpha signaling (AID 588514; calls by dose curve; note: nearly all actives have a fitted effect of over 70% in size; note: potency is the fitted concentration of half-maximal effect)
# In short: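 Cells were plated at 5000/well, incubated 4 hrs at 37 C, dosed with compound titration series, incubated 18 hrs at 37 C, loaded with CCF4 dye for 2 hrs at RT, then fluorescence was read.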
smiles,measurement,setting,value
O=C(O)c1cc([N+](=O)[O-])ccc1NCCCc1ccccc1,Potency,[1],inactive
same,Potency,[2],inactive
same,Potency,[3],inactive
same,Potency,[4],inactive
same,Potency,[5],inactive
N#C/C(=C\c1ccc(O)c(O)c1)C(=O)NCc1ccccc1,Potency,[2],inactive
same,Potency,[3],inactive
same,Potency,[4],inactive
same,Potency,[5],inactive
CC(C)NCC(O)COc1cccc2ccccc12 (centres undefined),Potency,[1],inactive
same,Potency,[6],inactive
same,outcome,[7],inactive
same,max response,[8],-13.8% and 28.5%
same,Potency,[9],inactive
same,outcome,[10],inactive
same,Potency,[11],inactive
same,outcome,[12],inactive
same,outcome,[13],inactive
CCCCCC(O)c1cccc(OCc2ccc3ccccc3n2)c1 (centres undefined),Potency,[2],inactive
same,Potency,[3],inactive
C[N+](C)(C)CCOP(=O)(O)OP(=O)([O-])OC[C@H]1O[C@@H](n2ccc(N)nc2=O)[C@H](O)[C@@H]1O,Potency,[2],inactive
same,Potency,[3],inactive
same,Potency,[6],inactive
same,Potency,[14],inactive
same,Potency,[4],inactive
O=C(/C=C/c1ccc(O)c(O)c1)OCCc1ccccc1,Potency,[1],inactive
same,Potency,[2],inactive
same,Potency,[3],inactive
same,Potency,[4],inactive
O=C(O)[C@@H]1C[C@@H](C(=O)O)N1,Potency,[2],inactive
same,Potency,[3],inactive
same,Potency,[6],inactive
same,Potency,[14],inactive
same,Potency,[4],inactive
same,Potency,[5],inactive
Cc1nc2sccn2c(=O)c1CCN1CCC(=C(c2ccccc2)c2ccc(F)cc2)CC1,Potency,[1],inactive
same,Potency,[2],inactive
same,Potency,[3],inactive
same,Potency,[4],inactive
same,Potency,[5],inactive
COC1=C(OC)C(=O)c2ccccc2C1=O,Potency,[2],inactive
same,Potency,[3],inactive
same,Potency,[6],17.8 µM (active)
O=C(O)/C=C/C(O)c1ccc(Cl)cc1 (centres undefined),Potency,[2],inactive
same,Potency,[3],inactive
same,Potency,[6],inactive
same,Potency,[14],inactive
same,Potency,[4],inactive
CCCCCCCCc1ccc(-c2ccc(C(=O)O)cc2)cc1,Potency,[2],inactive
same,Potency,[3],inactive
same,Potency,[6],50.1 µM (active)
same,Potency,[14],inactive
same,Potency,[4],inactive
O=[N+]([O-])c1ccc2c(c1)S(=O)(=O)C=C2,Potency,[1],inactive
same,Potency,[2],inactive
same,Potency,[3],inactive
same,Potency,[4],6.31 µM (active)
O=C(Nc1cccc(C(=O)Nc2ccc(S(=O)(=O)O)c3cc(S(=O)(=O)O)cc(S(=O)(=O)O)c23)c1)Nc1cccc(C(=O)Nc2ccc(S(=O)(=O)O)c3cc(S(=O)(=O)O)cc(S(=O)(=O)O)c23)c1,Potency,[1],6.75 µM (active)
same,Potency,[3],inactive
same,Potency,[6],28.2 µM (active) and 12.6 µM (active)
same,Potency,[14],inactive
same,Potency,[4],inactive
same,Potency,[5],inactive
Oc1ccccc1O,Potency,[1],inactive
same,Potency,[3],inactive
same,Potency,[6],inactive
same,activation,[15],-6.14% (inactive)
same,outcome,[10],inactive
same,outcome,[13],inactive
CCC1C(=O)OCC1Cc1cncn1C (centres undefined),Potency,[1],inactive
same,Potency,[2],inactive
same,Potency,[3],inactive
same,Potency,[4],inactive
same,Potency,[5],inactive
CCCCCCCCCCCCCCCCCC(=O)OC(CC(=O)O)C[N+](C)(C)C (centres undefined),Potency,[1],inactive
same,Potency,[2],inactive
same,Potency,[3],inactive
same,Potency,[4],inactive
N#C/C(=C\c1ccc(O)c(O)c1)C(=O)c1ccc(O)c(O)c1,Potency,[1],1.69 µM (active)
same,Potency,[2],0.757 µM (active)
same,Potency,[6],inactive
same,Potency,[14],inactive
same,Potency,[4],inactive
Cn1cc(C2=C(c3ccc(Cl)cc3Cl)C(=O)NC2=O)c2ccccc21,Potency,[2],inactive
same,Potency,[3],inactive
same,Potency,[6],23.8 µM (active)
same,Potency,[14],inactive
same,Potency,[4],inactive
same,Potency,[5],2.99 µM (active)
COc1ccc(NC(=O)/C=C/c2ccc(Cl)cc2)cc1,Potency,[1],inactive
same,Potency,[4],inactive
N#C/C(=C\c1ccc(O)c(O)c1)C(=O)NCCCc1ccccc1,Potency,[2],inactive
same,Potency,[3],inactive
same,Potency,[5],inactive
CC(C)NC[C@@H](O)c1ccc(O)c(O)c1,Potency,[2],inactive
same,Potency,[3],inactive
same,Potency,[6],inactive
O=C(/C=C/c1ccc(O)cc1)c1ccc(O)cc1O,Potency,[1],inactive
same,Potency,[2],inactive
same,Potency,[6],79.4 µM (active)
same,Potency,[4],inactive
Ic1ccc(N2CCN(Cc3c[nH]c4ncccc34)CC2)cc1,Potency,[2],inactive
same,Potency,[3],inactive
same,Potency,[6],50.1 µM (active)
Cc1ccc(O)c(N=Nc2ccccc2)n1,Potency,[1],inactive
same,Potency,[2],10.7 µM (active)
same,Potency,[3],10.7 µM (active)
same,Potency,[5],10.6 µM (active)
CO/N=C(\C(=O)N[C@@H]1C(=O)N2C(C(=O)O)=C(COC(C)=O)CS[C@H]12)c1csc(N)n1,Potency,[3],inactive
same,Potency,[6],inactive
same,Potency,[14],inactive
same,Potency,[4],inactive
CCCCCCCCCCCCCCCCCC(=O)NCC(COP(=O)([O-])OCC[N+](C)(C)C)OCC (centres undefined),Potency,[2],inactive
same,Potency,[3],inactive
same,Potency,[14],17.8 µM (active)
O=C(c1cc(O)c(O)c([N+](=O)[O-])c1)c1ccccc1F,Potency,[3],inactive
same,Potency,[14],inactive
same,Potency,[4],inactive
O=C1C(SCCO)=C(SCCO)C(=O)c2ccccc21,Potency,[3],inactive
same,Potency,[4],4.47 µM (active)
same,Potency,[5],4.73 µM (active)
O=C(O)[C@H](O)[C@@H](O)[C@H](O)[C@H](O)CO,Potency,[6],inactive
same,max response,[8],8.66%
same,Potency,[9],inactive
same,outcome,[10],inactive
same,Potency,[11],inactive
same,outcome,[12],inactive
same,outcome,[13],inactive
CC(C)OC(=O)c1cc(C(=O)OC(C)C)cc([N+](=O)[O-])c1,activation,[15],-0.933% (inactive)
same,Potency,[16],inactive
same,max response,[8],31.8%
same,Potency,[9],inactive
same,outcome,[12],inactive
same,outcome,[13],inactive
NCCO,outcome,[17],inactive
same,Potency,[18],12.6 µM (active)
same,activation,[15],1.21% (inactive)
same,Potency,[16],inactive
S=c1[nH]c2ccccc2s1,Potency,[6],inactive
same,outcome,[7],inactive
same,activation,[15],-4.66% (inactive) and -1.91% (inactive)
same,Potency,[16],inactive
same,max response,[8],9.56%
same,Potency,[9],inactive
same,Potency,[11],inactive
same,outcome,[12],inactive
same,outcome,[13],inactive
c1ccc2sc(SSc3nc4ccccc4s3)nc2c1,Potency,[6],inactive
same,outcome,[17],inactive
same,Potency,[18],inactive
same,outcome,[7],inactive
same,activation,[15],0.623% (inactive) and -1.23% (inactive)
same,Potency,[16],inactive
same,max response,[8],2.19%
same,Potency,[9],inactive
same,outcome,[10],inactive
same,Potency,[11],inactive
same,outcome,[12],inactive
same,outcome,[13],inactive
